In the library only some 4.2% were active in any assay of this set; here they are far more common.
S1P4 agonist: agonists of human S1P4 receptor | S1P4-expressing cell line, agonist reporter assay | activation, % at 4.98 µM | 220,000 compounds, 0.35% hits; in the data active = activation above about 11%;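 note: 0% = DMSO vehicle and 100% = reference agonist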
Target sequence (O95977 whole entry, looked up): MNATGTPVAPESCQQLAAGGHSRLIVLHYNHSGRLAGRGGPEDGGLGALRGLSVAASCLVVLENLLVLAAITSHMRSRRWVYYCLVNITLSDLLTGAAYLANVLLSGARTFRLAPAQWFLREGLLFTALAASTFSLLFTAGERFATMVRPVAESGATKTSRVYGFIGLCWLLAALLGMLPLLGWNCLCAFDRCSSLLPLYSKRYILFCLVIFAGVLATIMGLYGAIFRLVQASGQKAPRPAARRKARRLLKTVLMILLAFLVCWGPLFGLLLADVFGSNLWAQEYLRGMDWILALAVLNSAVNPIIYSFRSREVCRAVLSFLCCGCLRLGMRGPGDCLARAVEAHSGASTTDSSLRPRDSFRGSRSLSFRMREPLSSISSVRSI
CHOP inh: inhibitors of CHOP induction in ER stress response | inhibition, % at 10 µM | CHO-K1 CHOP-promoter luciferase, tunicamycin-induced, 15-18 h | 220,000 compounds, 3.8% hits | AID 2732;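 active = compounds that reduced the stress-induced luciferase reporter signal by more than about 70% of percent inhibition, limit read from the data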;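 note: 0% = tunicamycin plus vehicle and 100% = wells without tunicamycin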
S1P4 antagonist: blocks the human S1P4 receptor | S1P4-expressing cells, antagonist mode, reporter read-out | inhibition, % at 4.98 µM | 220,000 compounds, 0.26% hits | O95977 | AID 1510; in the data active = inhibition above about 29%;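 note: 0% = wells stimulated with agonist and 100% = vehicle wells without agonist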
Hsp70 act: switches on Hsp70 transcription. HeLa Hsp70 promoter luciferase reporter, luminescence; scaled: vehicle 0, proteasome-inhibitor control 100%. activation, % at 10 µM. 200,000 compounds, 0.04% hits. AID 1203;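 active = activation above the mean across all tested compounds plus 3 SD, cutoff set per campaign, cut at about 5.5% in these data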;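 note: 100% = MG132 at 30 µM as the positive control and 0% = DMSO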
Active calls of the source: *; nt = no result given.

SMILES	S1P4 agonist	CHOP inh	S1P4 antagonist	Hsp70 act
O=C(CSc1nnnn1-c1ccccc1)Nc1ccc(Cl)cn1	-2	-6	-18	0
Cc1ccc(S(=O)(=O)C2CS(=O)(=O)CC2O)cc1 (stereo unspecified)	-5	-26	0	0
CC(C)n1c(SCCCc2ccccc2)nc2c1c(=O)[nH]c(=O)n2C	2	97*	-10	0
Cc1ccc(/C([O-])=C(/C(=S)NCc2ccco2)[n+]2ccccc2)cc1	-2	-17	4	0
COC(=O)[C@@H]1C[C@@]2(O)[C@H](O)[C@H](O)[C@H](O)C[C@H]2N1Cc1cc(F)ccc1F	nt	-3	nt	nt
CCOC(=O)C1(C)C=C(Nc2ccc(C)cc2)C(=O)N1c1ccc(C)cc1 (stereo unspecified)	1	-1	-2	0
Cc1c(Cl)cccc1NC(=O)NC1CCCCC1	-2	78*	12	0
O=c1cc2c(nn1Cc1cccc(Cl)c1)-c1ccccc1CC2	-1	95*	10	0
CCOc1ccc(NC(=O)c2sc(NC(C)=O)c(C(=O)OC)c2C)cc1	2	73*	0	0
CCCCC(=O)Nc1nn(C)c2nc3c(C)cccc3cc12	2	76*	6	0
CCCOP(=O)(OCCC)C(Nc1cccc(C(F)(F)F)c1)c1ccc(C)cc1 (stereo unspecified)	-1	90*	-16	0
CCCCNc1nc(N(C)c2ccccc2)nc(-n2ccnc2)n1	2	70	-8	0
CC(C)OC(=O)c1cccnc1SCC(=O)N(C)c1ccccc1	1	36	-6	0
CCN(CC)S(=O)(=O)c1ccc(NC(=O)c2cc(-c3ccccc3)nc3ccccc23)cc1	0	38	-8	0
Cc1ccc2nc(-c3ccc(SCC(=O)O)nc3)[nH]c2c1	1	37	0	0
CN1c2ccccc2C(C)(C)[C@]12C=Cc1cc(O)ccc1O2	2	95*	-5	0
O=C(CN1CCOCC1)N1CCN(S(=O)(=O)c2ccccc2)C1c1ccccc1 (stereo unspecified)	-1	-5	4	0
CC(C)(C)OC(=O)C(Cc1ccc(OC(C)(C)C)cc1)NC(=O)CNC(=O)OCc1ccccc1 (stereo unspecified)	2	74*	-13	0
O=C(CSc1nnnn1-c1ccccc1)Nc1ccc(Cl)cc1	1	88*	-11	0
O=C(NCc1ccccn1)c1ccccc1-c1ccccc1	2	8	-8	-1
CCC(C)c1ccc(NC(=S)NCCn2cc(Cl)cn2)cc1 (stereo unspecified)	2	11	-10	0
CCOC(=O)NC(=S)Nc1ccc(C(C)(C)C)cc1	1	9	9	nt
COc1ccc(C)cc1S(=O)(=O)Nc1ccc(F)cc1	0	0	-35	1
[O-]/C(=C(\C(=S)NCc1ccc2c(c1)OCO2)[n+]1ccccc1)c1ccc(Cl)s1	3	-15	-8	0
CCOc1cc(N2CCOCC2)c(OCC)cc1NC(=O)COc1ncnc2ccccc12	0	-5	0	0
SMILES	S1P4 agonist	CHOP inh	S1P4 antagonist	Hsp70 act
Cc1ccc(CNC(=O)c2ccc3nc4[nH]c5ccccc5c4nc3c2)cc1	1	94*	-8	0
CCOc1ccc(N2C(=O)CC(Sc3nnnn3-c3ccccc3)C2=O)cc1 (stereo unspecified)	1	108*	-4	0
CCn1ccnc1CN(C)Cc1cn(-c2ccc(C)cc2)nc1-c1cccc(C)c1	1	83*	-9	0
Cc1ccc(-c2nnc3n2N=C(c2ccc(Br)cc2)CS3)cc1	2	89*	3	0
O=C(CCN1CCOCC1)Nc1c(-c2ccccc2)c2cc(Br)ccc2[nH]c1=O	0	-6	-17	0
Cc1nn2c(N3CCOCC3)c3c(nc2c1-c1ccccc1)CCCC3	0	72*	8	0
CC(C)c1ccc(NC(=O)C(=O)C2C(=O)Nc3ccccc32)cc1 (stereo unspecified)	-1	74*	0	0
O=C(O)CC/C(=C\c1ccc(N2CCCC2)c([N+](=O)[O-])c1)c1nc2ccccc2s1	2	95*	13	0
Cc1sc2nc(CN(Cc3ccccc3)C(=O)NC3CCCCC3)[nH]c(=O)c2c1C	1	nt	-9	0
Cc1ccc[n+](CC(=O)/C=C2\N(C)c3ccccc3C2(C)C)c1	1	0	-30	0
O=S1(=O)CC/C(=N/Nc2ccccn2)c2cc(F)ccc21	0	18	-14	nt
COc1nc(N(C)S(=O)(=O)c2ccc(C)cc2)nc(C)c1Cl	1	83*	-22	0
CN(C)S(=O)(=O)N(CC(=O)NCc1ccccc1)c1ccccc1	-1	12	-10	0
CCN1CCN(C(=O)c2ccc(Cn3c(=O)[nH]c4cc(OC)c(OC)cc4c3=O)cc2)CC1	3	-6	2	0
Cc1cc(C)nc(SCc2ccc(C(=O)NNC(=O)Nc3cccc(Cl)c3)cc2)n1	-1	96*	-18	0
CSc1ncc(CN2CCc3c([nH]c4ccccc34)C2c2cccc(O)c2)cn1 (stereo unspecified)	1	86*	5	0
O=C1CC(N2CCN(C3CC(=O)N(CCc4ccccc4)C3=O)CC2)C(=O)N1CCc1ccccc1 (stereo unspecified)	1	1	-4	0
CCN1CC2([N+](=O)[O-])CC=C(OC)C([N+](=O)[O-])(C1)C2 (stereo unspecified)	0	2	-21	0
O=S(=O)(NCCc1ccccc1)c1ccc(S(=O)(=O)N2CCCCC2)cc1	3	20	3	0
NC(=O)CC(NC(=O)Cc1ccc(Br)cc1)c1ccc(N2CCN(c3ccc(F)cc3)CC2)c([N+](=O)[O-])c1 (stereo unspecified)	nt	85*	nt	nt
O=C(COc1ccc2c(c1)C(=O)CC1(CCCCC1)O2)NCc1ccccn1	-1	18	-6	0
Oc1ccc(Br)cc1-c1nc2cnccn2c1NC1CCCC1	0	nt	-10	0
CCOC(=O)COc1ccc(S(=O)(=O)Nc2ccc(C)cc2)cc1	-3	26	-5	0
Cc1cccc(NC(=S)NC2CC3CCCC(C2)N3Cc2cccs2)c1C (stereo unspecified)	1	-2	-3	0
COc1ccc(-c2[nH]c(-c3ccc(C)cc3)nc2SCC(=O)Nc2nccs2)cc1	2	23	6	0
SMILES	S1P4 agonist	CHOP inh	S1P4 antagonist	Hsp70 act
COc1ccnc(Oc2ccc(F)cc2)c1C(=O)N/C=N/OCc1c(Cl)cccc1Cl	2	46	-21	0
CC(C)(C)c1cc(Cl)c(O)c(NC(=S)NC(=O)c2cccnc2)c1	2	73*	-29	0
CCOc1ccc2nc(SCC(=O)NC(=O)NCc3ccco3)sc2c1	-3	75*	-3	0
COc1ccc(-n2nc(C(=O)Nc3ccc(OC)c(OC)c3)c3c4ccccc4n(C)c3c2=O)cc1	-1	72*	0	0
Cn1c(N)c(C(=O)COC(=O)CSc2ccc3ccccc3c2)c(=O)n(C)c1=O	2	16	-13	0
CCOC(=O)c1sc(NC(=O)c2ccc(S(=O)(=O)N3CCCCC3)cc2)nc1-c1ccccc1	0	84*	-21	0
Cc1cccc(CCNC(=O)C2CCC(=O)N2Cc2ccc(F)cc2)c1 (stereo unspecified)	1	20	-9	0
O=C(NNC(=O)c1cc(-c2ccc(Cl)c(Cl)c2)nc2ccccc12)Nc1ccccc1	0	89*	7	0
